Among the data in ChEMBL document CHEMBL3988442, “University of Dundee, Small-Polar-MMV Screening Library” (2021) are Percent Effect values, retold here.

The species entered for the assay is Homo sapiens. Put plainly: To identify inhibition of the IFN signalling (Jak-Stat) pathway via expression of an eGFP reporter gene under the control of an IFN-stimulated response element (ISRE) containing MxA promoter. In kind it is functional. Details: scale not given: direction of the effect not stated beside the values. Conditions: 30 µM.
`CC(C)(C)c1n[nH]c(C2CN(C(=O)c3cc(Cl)c[nH]3)CCO2)n1` (stereo not drawn): the Percent Effect was -3.03%.

For `Cc1nn(CC(C)C)c(N(C)C)c1CNCc1cc2ccccc2[nH]1`, the Percent Effect turned out to be 2.34%.

As for `Cc1ccc(CN2C[C@@H]3COC[C@H](NS(C)(=O)=O)[C@@H]3C2)o1`, the Percent Effect was determined as 12.6%.

For `CC(=O)Nc1nc(C2CCN(C(C)=O)CC2)cs1`, the Percent Effect turned out to be 4.06%.

With `COCC(=O)N1Cc2cn(C)nc2C(COc2cccnc2)C1` (stereo not drawn), the Percent Effect was 35.1%.

In the case of `O=C(COCc1nc(-c2ccncc2)no1)N1CCCC1`, the Percent Effect was -13.8%.

Take `CCOC(=O)c1sc(NC(=O)CN(C)S(C)(=O)=O)c(C#N)c1C`: the Percent Effect turned out to be 21.1%.

`Cc1ccc([C@]2(O)CC[C@H]3CN(Cc4cc(C)c(O)c(C)c4)C[C@H]32)nc1`: the Percent Effect was determined as 11.6%.

For `O=C(C1=CCCC1)N1CCO[C@H]2[C@@H](OCC3CC3)CC[C@@H]21`, the Percent Effect is -0.0365%.

For `Cc1nc(C)n(CC2CCCN2CC(=O)NCc2ccco2)n1` (stereo not drawn), the Percent Effect came to 6.45%.

On to `CCOC(=O)NC(C(=O)NCc1ccc(N2CCCCC2)nc1)C(C)C` (stereo not drawn), for which the Percent Effect worked out at 28.9%.

Take `Cc1cc(NC(=O)c2nc(N3CCCC3)ncc2Cl)nc(C(C)C)n1`: the Percent Effect was found to be 2.69%.

Consider `CC(C)c1nc(C(=O)N2CCOCC2CC(=O)c2ccco2)c[nH]1` (stereo not drawn), for which the Percent Effect was -8.33%.

`OC1CCN(Cc2c(C3CCCNC3)[nH]c3ncccc23)CC1` (stereo not drawn): the Percent Effect is -1.37%.

Take `CS(=O)(=O)CCC(=O)Nc1cnn(-c2ccccc2Cl)c1`: the Percent Effect came out at 6.38%.

As for `CC(C)CN1CCN(Cc2nc3ccccc3[nH]2)[C@H]2CS(=O)(=O)C[C@H]21`, the Percent Effect worked out at 0.0398%.

For the compound `O=C(Cn1cnc(NC(=O)CC2CCCC2)n1)NCc1ccccc1`, the Percent Effect came out at 11.9%.

Turning to `CN(Cc1ccco1)C(=O)[C@H]1CSCN1C(=O)OC(C)(C)C`, the Percent Effect was -0.327%.
